Laboratory results from article PMC11006913.

Tests used:
Experiment in all cases: PBM; 200 nM protein, PBS
Conditions in all cases: dsDNA, one strand shown
ALX4 [1] = target: ALX4 (Homo sapiens, UniProt Q9H161 200-286)
ALX4 [2] = target: ALX4 (Homo sapiens, UniProt Q9H161 200-286, Q225E)
HOXB6 [3] = target: HOXB6 (Homo sapiens, UniProt P17509 132-218, K202E)
HOXB6 [4] = target: HOXB6 (Homo sapiens, UniProt P17509 132-218)
Chain of HOXB6 (Homo sapiens, UniProt P17509 132-218) (P17509 132-218): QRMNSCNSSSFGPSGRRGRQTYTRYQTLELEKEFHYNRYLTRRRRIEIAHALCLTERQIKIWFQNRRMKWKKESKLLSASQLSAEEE

Chain of ALX4 (Homo sapiens, UniProt Q9H161 200-286) (Q9H161 200-286): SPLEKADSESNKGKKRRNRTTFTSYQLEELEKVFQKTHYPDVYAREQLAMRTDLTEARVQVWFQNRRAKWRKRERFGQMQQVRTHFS
Chain of ALX4 (Homo sapiens, UniProt Q9H161 200-286, Q225E) (Q9H161 200-286 Q225E): as the sequence (Q9H161 200-286) above, with Q26E counted along it
Chain of HOXB6 (Homo sapiens, UniProt P17509 132-218, K202E) (P17509 132-218 K202E): as the sequence (P17509 132-218) above, with K71E counted along it

Row | Sequence | binding signal (ALX4 [1]) | binding signal (ALX4 [2]) | binding signal (HOXB6 [3]) | binding signal (HOXB6 [4])
1 | GGTGGCCA | 8.06 upbm affinity estimate (log intensity, higher = more binding, comparable within an allelic series) | 8.37 upbm affinity estimate (log intensity, higher = more binding, comparable within an allelic series) | – | –
2 | CCAGGACG | 8.2 upbm affinity estimate (log intensity, higher = more binding, comparable within an allelic series) | 8.31 upbm affinity estimate (log intensity, higher = more binding, comparable within an allelic series) | – | –
3 | CTCGGGTC | 8.18 upbm affinity estimate (log intensity, higher = more binding, comparable within an allelic series) | 8.25 upbm affinity estimate (log intensity, higher = more binding, comparable within an allelic series) | – | –
4 | CCTGCAGG | 8.12 upbm affinity estimate (log intensity, higher = more binding, comparable within an allelic series) | 8.04 upbm affinity estimate (log intensity, higher = more binding, comparable within an allelic series) | 9.05 upbm affinity estimate (log intensity, higher = more binding, comparable within an allelic series) | 8.92 upbm affinity estimate (log intensity, higher = more binding, comparable within an allelic series)
5 | GCTCAAGC | 8.08 upbm affinity estimate (log intensity, higher = more binding, comparable within an allelic series) | 8.25 upbm affinity estimate (log intensity, higher = more binding, comparable within an allelic series) | – | –
6 | ACTTACCG | 9.9 upbm affinity estimate (log intensity, higher = more binding, comparable within an allelic series) | 9.28 upbm affinity estimate (log intensity, higher = more binding, comparable within an allelic series) | – | –
7 | CGGATGTC | 8.26 upbm affinity estimate (log intensity, higher = more binding, comparable within an allelic series) | 8.17 upbm affinity estimate (log intensity, higher = more binding, comparable within an allelic series) | – | –
8 | CATGGGGG | 7.84 upbm affinity estimate (log intensity, higher = more binding, comparable within an allelic series) | 7.96 upbm affinity estimate (log intensity, higher = more binding, comparable within an allelic series) | – | –
9 | CGATATAA | 10.2 upbm affinity estimate (log intensity, higher = more binding, comparable within an allelic series) | 9.67 upbm affinity estimate (log intensity, higher = more binding, comparable within an allelic series) | – | –
10 | GAGGGAGC | 8.04 upbm affinity estimate (log intensity, higher = more binding, comparable within an allelic series) | 8.01 upbm affinity estimate (log intensity, higher = more binding, comparable within an allelic series) | – | –
11 | ATTACGAA | 11.4 upbm affinity estimate (log intensity, higher = more binding, comparable within an allelic series) | 10.3 upbm affinity estimate (log intensity, higher = more binding, comparable within an allelic series) | – | –
12 | CGCCTTGA | 8.09 upbm affinity estimate (log intensity, higher = more binding, comparable within an allelic series) | 8.15 upbm affinity estimate (log intensity, higher = more binding, comparable within an allelic series) | – | –
13 | CCCGGAAG | 7.9 upbm affinity estimate (log intensity, higher = more binding, comparable within an allelic series) | 8.04 upbm affinity estimate (log intensity, higher = more binding, comparable within an allelic series) | – | –
14 | GTAAAATA | 10.2 upbm affinity estimate (log intensity, higher = more binding, comparable within an allelic series) | 9.6 upbm affinity estimate (log intensity, higher = more binding, comparable within an allelic series) | – | –
15 | CAGTCGCC | 8.23 upbm affinity estimate (log intensity, higher = more binding, comparable within an allelic series) | 8.19 upbm affinity estimate (log intensity, higher = more binding, comparable within an allelic series) | – | –
16 | ACGCGGGA | 8.23 upbm affinity estimate (log intensity, higher = more binding, comparable within an allelic series) | 8.27 upbm affinity estimate (log intensity, higher = more binding, comparable within an allelic series) | – | –

Row | Sequence | binding signal (ALX4 [1]) | binding signal (ALX4 [2]) | binding signal (HOXB6 [3]) | binding signal (HOXB6 [4])
17 | AAGCCGGC | 7.99 upbm affinity estimate (log intensity, higher = more binding, comparable within an allelic series) | 8.26 upbm affinity estimate (log intensity, higher = more binding, comparable within an allelic series) | – | –
18 | CGCCCTTC | 8.03 upbm affinity estimate (log intensity, higher = more binding, comparable within an allelic series) | 8.24 upbm affinity estimate (log intensity, higher = more binding, comparable within an allelic series) | – | –
19 | AACTTACA | 9.85 upbm affinity estimate (log intensity, higher = more binding, comparable within an allelic series) | 9.42 upbm affinity estimate (log intensity, higher = more binding, comparable within an allelic series) | – | –
20 | TATTTTGA | 9.82 upbm affinity estimate (log intensity, higher = more binding, comparable within an allelic series) | 9.39 upbm affinity estimate (log intensity, higher = more binding, comparable within an allelic series) | – | –
21 | CGACGCAG | 7.86 upbm affinity estimate (log intensity, higher = more binding, comparable within an allelic series) | 7.87 upbm affinity estimate (log intensity, higher = more binding, comparable within an allelic series) | – | –
22 | ATTTTCTC | 10.1 upbm affinity estimate (log intensity, higher = more binding, comparable within an allelic series) | 9.45 upbm affinity estimate (log intensity, higher = more binding, comparable within an allelic series) | – | –
23 | CTATAATA | 11.6 upbm affinity estimate (log intensity, higher = more binding, comparable within an allelic series) | 10.8 upbm affinity estimate (log intensity, higher = more binding, comparable within an allelic series) | – | –
24 | TAAATTTA | 12.2 upbm affinity estimate (log intensity, higher = more binding, comparable within an allelic series) | 11 upbm affinity estimate (log intensity, higher = more binding, comparable within an allelic series) | – | –
25 | ATTGGTGA | 10.4 upbm affinity estimate (log intensity, higher = more binding, comparable within an allelic series) | 9.78 upbm affinity estimate (log intensity, higher = more binding, comparable within an allelic series) | – | –
26 | CCCCTCTC | 8.15 upbm affinity estimate (log intensity, higher = more binding, comparable within an allelic series) | 8.2 upbm affinity estimate (log intensity, higher = more binding, comparable within an allelic series) | – | –
27 | GAGAGGCA | 8.02 upbm affinity estimate (log intensity, higher = more binding, comparable within an allelic series) | 8.16 upbm affinity estimate (log intensity, higher = more binding, comparable within an allelic series) | – | –
28 | ATAAGCAC | 9.96 upbm affinity estimate (log intensity, higher = more binding, comparable within an allelic series) | 9.46 upbm affinity estimate (log intensity, higher = more binding, comparable within an allelic series) | – | –
29 | ATTAACCA | 12.4 upbm affinity estimate (log intensity, higher = more binding, comparable within an allelic series) | 11.3 upbm affinity estimate (log intensity, higher = more binding, comparable within an allelic series) | – | –
30 | GAATACAA | 9.67 upbm affinity estimate (log intensity, higher = more binding, comparable within an allelic series) | 9.34 upbm affinity estimate (log intensity, higher = more binding, comparable within an allelic series) | – | –
31 | ATGATAAA | 10.4 upbm affinity estimate (log intensity, higher = more binding, comparable within an allelic series) | 9.81 upbm affinity estimate (log intensity, higher = more binding, comparable within an allelic series) | – | –
32 | GCAGCTCC | 8.25 upbm affinity estimate (log intensity, higher = more binding, comparable within an allelic series) | 8.26 upbm affinity estimate (log intensity, higher = more binding, comparable within an allelic series) | – | –
